KB-3-1 cytotox: KB-3-1 parental cell cytotoxicity; 400,000 tested, 1.4% active; Potency, µM (top dose mostly 46.1 µM), most hits filed as cytotoxic; KB-3-1 viability, CellTiter-Glo ATP luminescence, 72 h; note: nearly all actives have a fitted effect of over 60% in size
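Here the drug-naive KB-3-1 line serves as comparator for MDR sub-line selectivity; cells received compound titrations, 72 h at 37 °C, then CellTiter-Glo readout.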
TDP1 cell CPT: DT40-hTDP1 cell growth loss with CPT; chicken DT40 Tdp1-/-;hTDP1 cells + 20 nM CPT, ATP luminescence, 48 h; Potency, µM (top dose mostly 46.2 µM), inactives show at the highest dose activity change, negative = growth inhibition, most hits filed as inhibitors; 420,000 tested, 12% active; note: nearly all actives have a fitted effect of over 55% in size
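Chicken DT40 Tdp1-/- cells complemented with human TDP1, 400 cells/well, exposed to compounds plus 20 nM camptothecin for at least 48 h at 37 C; viability read as ATP content by CellTiter-Glo luminescence.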
KB-V1 MDR tox: KB-V1 MDR subline cytotoxicity; KB-V1 MDR cells viability, CellTiter-Glo, 72 h; Potency, µM (titrated, usually from 46.1 µM), most hits filed as cytotoxic; 400,000 tested, 3.4% active; AID 1347076; note: nearly all actives have a fitted effect of over 60% in size
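In this primary screen, KB-V1 cells overexpressing P-gp are incubated with library compounds (lowest to highest concentration) for 72 h at 37 degrees C before a luminescent ATP viability read.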
HT1080NT lethal: kills 2HG-producing HT-1080-NT fibrosarcoma cells; HT-1080-NT fibrosarcoma viability, CellTiter-Glo ATP luminescence, 48 h; Potency, µM (doses to about 46.1 µM), for the others: at the top dose activity, negative = less viability, most hits filed as cytotoxic; 360,000 tested, 1.6% active; AID 686970;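 note: NT is the 2HG producing partner of a matched IDH1 knockdown line; 0% = DMSO-treated cells and -100% = media-only wells without cells; nearly all actives have a fitted effect of over 55% in size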
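HT-1080-NT; 750 cells/well; 5% FBS RPMI; 48 h compound, 37 degrees C; CellTiter-Glo luminescence; curve fitting and curve-class assignment.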
HT1080 IDH1KD tx: kills HT-1080 cells with IDH1 knockdown | HT-1080 IDH1 knockdown viability, ATP luminescence, 48 h | Potency, µM (series often up to 46.1 µM), for inactives: at the highest dose activity, negative = toxicity, hits mostly cytotoxic | 360,000 tested, 2% active | AID 686971;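 note: 0% = DMSO wells and -100% = cell-free medium wells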
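IDH1KD HT-1080 cells, 750/well, RPMI + 5% FBS; compound pinned after 2 h settling; 48 h, 37 °C; CellTiter-Glo luminescence; % activity normalised to DMSO and no-cell wells; curves fitted, classed by r2 and efficacy.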
TDP1 cell noCPT: qHTS for Inhibitors of human tyrosyl-DNA phosphodiesterase 1 (TDP1): qHTS in cells in absence of CPT. DT40 Tdp1-/- hTDP1 cells, no CPT, ATP luminescence, 48 h. 420,000 tested, 15% active. Potency, µM (titrated, usually from 46.2 µM), for the others: at the top dose activity change, negative = growth inhibition, usual class: inhibitors; note: nearly all actives have a fitted effect of over 55% in size
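Seeded 400 DT40-hTDP1 cells/well (vehicle DMSO, no 20 nM CPT); pinned compounds; ≥48 hr at 37 °C; CellTiter-Glo luminescence as viability measure.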
* hit, by the source's call; i = inactive; ? = inconclusive; nt = not tested or not shown; ! = a repeat was not active; [ ] = dose if it differs, or a comment. Most compounds without a hit are left out; they make up all but 19% or so of the library. Calls come from the whole dose curve; as a rule, active = well fitted curve in the direction sought with a large enough effect; inconclusive = small, poorly fitted or top-dose-only effect, or another doubt; inactive = no such curve, though single readings can be large; an effect the other way counts as inactive or inconclusive. Unless noted, % is set by controls: 0 for no effect and ±100 for the full control effect; potency is the fitted concentration of half-maximal effect.

SMILES	KB-3-1 cytotox	TDP1 cell CPT	KB-V1 MDR tox	HT1080NT lethal	HT1080 IDH1KD tx	TDP1 cell noCPT
CCOC(=O)N/N=C(\C)c1ccc(-n2cnnn2)cc1	i	-0.5%	i	10.6%	19.4%	10.6%
COC(=O)C1=C(C)NC(C)=C([N+](=O)[O-])C1c1ccccc1C(F)(F)F (stereo unspecified)	i	17.4µM*	i	-15.5%	-20.2%	12.3µM*!
O=Cc1ccc(OC2OCCOC2Oc2ccc(C=O)cc2)cc1 (stereo unspecified)	i	?	i	0.0%	-3.7%	?
Cc1ccc(C)c(N2CCN(C(=O)CN3C(=S)NC(C)(C)CC3C)CC2)c1 (stereo unspecified)	i	23.1µM*	?	0.0%	7.3%	23.1µM*
CC(=O)NCCNc1nc2cc(-c3ccc4c(ccn4C)c3)sc2c(=O)n1C	i	?	i	-23.8%	-28.4%	-8.6%
COc1ccc(NC(=O)CCn2c(-c3ccc(F)cc3)cc(C(C)=O)c2C)c(OC)c1	i	?	i	nt	nt	?
Cc1ccc(/C=C/C(=O)c2c(C)cc(C)[nH]c2=O)cc1	?	8.91µM*	?	?	10µM*	11.2µM*
Cc1ccc(NC(=O)Nc2cccs2)c(Cl)c1	i	-28.0%	i	-19.3%	-21.3%	?
Cc1cc(O)ccc1Nc1cc(-c2cccc(N(C)C)c2)ncn1	i	?	i	-3.3%	-2.1%	-21.1%
CCOc1ccc(NC(=O)CN(C)C(=O)c2ccccc2OCc2cccc(C)c2)cc1OCC	i	?	2.91µM*	-12.2%	?	?
CC(C)(C)OC(=O)C[C@H]1C/C=C\C[C@H](CC(=O)NCCO)C(=O)NC[C@H](c2ccccc2)OC1=O	i	1.3%	?	0.8%	8.5%	12.7%
CCn1c2ccccc2c2nnc(SCC(N)=O)nc21	i	-1.7%	i	?	0.0%	-1.4%
CCCCn1c(N)c(N(C)C(=O)c2ccccc2Oc2ccccc2)c(=O)[nH]c1=O	i	-2.1%	i	0.4%[9.24 µM]	0.8%	13.1%
Cc1ccc(C)c(OCCC(=O)OCC(=O)NNC(=O)c2ccccc2)c1	i	6.1%	i	-2.3%	0.5%	1.8%
CN(C)C(=S)N=c1ssc(=S)n1Cc1ccccc1	?	2.59µM*	?	5.8µM*	8.2µM*	3.66µM*
COc1ccc(OC)c(-c2cc(C(=O)N/N=C/c3ccc(F)cc3)c3ccccc3n2)c1	i	5.17µM*	i	-21.5%	-22.8%	1.03µM*
Cc1ccc(Nc2ncnc3c2cnn3-c2ccc(C)cc2)cc1	i	-17.6%	i	nt	nt	?
CCOc1cccc(C(=O)NC(=S)Nc2cccc(NC(=O)c3ccccc3Cl)c2)c1	i	?	i	1.3%	-5.7%	20.6µM*
CC1CCCCC1NC(=O)/C(C#N)=C/c1ccc2c(c1)OCCO2 (stereo unspecified)	18.4µM*	?	?	-13.7%	-8.7%	?
Cc1ccc(OCC(=O)NCCCNC(=O)c2cccnc2)cc1	i	-5.2%	?	?	?	8.0%
Cc1cccc(NC(=O)c2ccc(N3CCOCC3)c([N+](=O)[O-])c2)n1	i	?	?	5.8%	5.7%	?
CCOC(=O)NN1C(=O)c2ccccc2NC1c1ccc(OC)c(OC)c1 (stereo unspecified)	i	-19.6%	i	12.0%	23.5%	-14.0%
O=C(Nc1nnc(-c2ccccc2Cl)o1)c1cccnc1	i	?	i	-20.2%	?	?
O=S(=O)(NCC(c1ccco1)N1CCc2ccccc2C1)c1ccc(Br)cc1 (stereo unspecified)	i	?	i	?	?	?
CCC(CC)COC(=O)C1=C(C)NC(=O)NC1c1ccc(N(C)C)cc1 (stereo unspecified)	i	?	i	1.0%	-0.4%	20.6µM*
SMILES	KB-3-1 cytotox	TDP1 cell CPT	KB-V1 MDR tox	HT1080NT lethal	HT1080 IDH1KD tx	TDP1 cell noCPT
C[C@@H]1CN([C@@H](C)CO)C(=O)c2cc(NC(=O)Nc3ccccc3)ccc2O[C@@H](C)CCCCO[C@H]1CN(C)C(=O)Nc1ccc(C(F)(F)F)cc1	i	?	i	-16.9%	-20.1%	?
Cc1cc(C(F)(F)F)n(-c2nc(C(=O)NN)cs2)n1	i	-10.2%	i	-6.6%	-15.8%	-9.4%
CCOc1ccc2nc(N3CCCC(C(=O)NCc4ccccc4OC)C3)sc2c1 (stereo unspecified)	i	?	i	nt	nt	23.1µM*
Cc1cc(F)ccc1S(=O)(=O)N(C(=O)c1ccncc1)c1ccc(OC(=O)c2ccncc2)cc1	i	23.1µM*	i	-5.7%	-9.5%	14.6µM*
CN(C(=O)c1cc2c(cc1Br)OCO2)c1cccc2ccccc12	i	?	?	-8.8%	-21.2%	20.6µM*
CCN(CC)S(=O)(=O)c1ccc2oc(C(=O)Nc3ccc(OC)cc3OC)c(C)c2c1	i	18.4µM*	i	2.5%	11.2%	11.6µM*
Cc1ccc(NC(=O)CCn2nc(C)c(S(=O)(=O)N3CCCCC3)c2C)cc1Cl	nt	?	nt	nt	nt	16.4µM*
CCOc1ccc(CN(C)CC(=O)Nc2cccc(C)c2)cc1OC	i	20.6µM*	?	-10.0%	-13.2%	9.2µM*
CCc1nnc(NC(=O)CCC(=O)N2CCN(Cc3ccc(OC)c(F)c3)CC2)s1	i	?	i	2.9%	-4.6%	-24.3%
Cc1csc2ncnc(NC3CCN(Cc4ccccc4)CC3)c12	i	1.03µM*	?	-26.3%	?	0.651µM*

Assay outcomes deposited in PubChem BioAssay by National Center for Advancing Translational Sciences (NCATS).
